# Experimental data taken from PubChem BioAssay (NCATS).
# “And” between values parts separate entries of the source, which are not always exact repeats. Equal values may be shown once. Records with an inconclusive call do not appear. Values without a mark were called inactive. The source made the active and inactive calls. The call rests on the fitted dose curve; in most records, active means well fitted activation curve with a large enough effect; inconclusive means small, poorly fitted or top-dose-only effect; inactive means no such curve, though single readings can be large or run the other way.
# Biological target: Cellular tumor antigen p53 (Homo sapiens) (UniProt P04637)
# Assay: Primary qHTS for small molecule compounds that upregulate eGFP-tagged delta133p53alpha (in N-terminal) cells. (AID 2060322); further: nearly all actives have a fitted effect of over 75% in size;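 on activation: series mostly up to about 56 µM; 0% = DMSO vehicle and 100% = reference activator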
# Conditions: NCI-H358 eGFP-delta133p53alpha fluorescence, 24 h; activation: hits give high values
# Procedure, shortened: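 NCI-H358 cells pre-induced 24 h with 10 ng/ml doxycycline to express N-terminal eGFP-delta133p53alpha, then dosed 24 h at 37C without doxycycline; fixed, Hoechst-stained, GFP intensity by laser scanning cytometry, normalized to DMSO (0%) and 57.5 uM 5-azacytidine (100%).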
# Potency means the concentration at half of the fitted maximal effect.
# Sequence of Cellular tumor antigen p53 (Homo sapiens) (P04637 whole entry, looked up): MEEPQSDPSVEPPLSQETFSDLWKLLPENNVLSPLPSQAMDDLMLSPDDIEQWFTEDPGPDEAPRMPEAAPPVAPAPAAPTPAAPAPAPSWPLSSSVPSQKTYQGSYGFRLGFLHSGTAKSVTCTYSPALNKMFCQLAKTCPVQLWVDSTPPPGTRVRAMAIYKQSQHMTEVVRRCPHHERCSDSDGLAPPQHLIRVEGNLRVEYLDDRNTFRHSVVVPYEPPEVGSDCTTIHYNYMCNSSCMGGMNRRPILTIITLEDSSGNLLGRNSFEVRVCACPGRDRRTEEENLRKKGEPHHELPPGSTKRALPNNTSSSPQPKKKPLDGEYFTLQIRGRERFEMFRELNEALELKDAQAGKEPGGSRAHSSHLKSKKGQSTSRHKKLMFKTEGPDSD
Compound,activation,Potency
O=C1OCCN1/N=C/c1ccc([N+](=O)[O-])o1,-3.35%,
Cc1cnc(NS(=O)(=O)c2ccc(N)cc2)nc1,2.82%,
O=C(O)Cn1c(C(=O)Nc2nc(-c3ccccc3Cl)cs2)cc2ccccc21,5.08%,
CN(C)CCN1CCN(c2cccc(Cl)c2)C1=O,-13%,
Cc1cccc(C)c1NC(=O)c1ccc(N)cc1,-2.82%,
CCOC(=O)c1ccccc1O,-2.51%,
CCN[C@@H]1C[C@H](N)[C@@H](OC2OC(CN)=CCC2N)[C@H](O)[C@H]1O[C@H]1OC[C@](C)(O)[C@H](NC)[C@H]1O (stereo not given in full),1.67%,
COC(=O)[C@]12CCC(C)(C)C[C@@H]1[C@@H]1C(=O)C=C3[C@@]4(C)C=C(C#N)C(=O)C(C)(C)[C@@H]4CC[C@@]3(C)[C@]1(C)CC2,,10.9 µM (active)
CCOC(=O)c1c(N)sc2c1CCN(Cc1ccccc1)C2,,15.5 µM (active)
CCCOc1ccc2c(c1)CC[C@@H]1[C@@H]2CC[C@]2(C)C(OC)CC[C@@H]12 (stereo not given in full),0.565%,
CNC[C@@H](O)[C@@H](O)[C@H](O)[C@H](O)CO,4.39%,
CCCc1c(OCCCCc2nn[nH]n2)ccc(C(C)=O)c1O,-2.82%,
NCCC(O)(P(=O)(O)O)P(=O)(O)O,-6.21%,
CN1CCc2cccc3c2[C@H]1Cc1ccc(O)c(O)c1-3,21.8%,
O=C(O)C1=CO[C@@H](O[C@@H]2O[C@H](CO)[C@H](O)[C@H](O)[C@H]2O)[C@@H]2C(CO)=CC[C@H]12,30.5%,
C=CCc1cc(OC)c(O)c(C(=O)NCCO)c1,-4.18% and -21%,
C[C@H]1C[C@H]2[C@@H]3CCC4=CC(=O)C=C[C@]4(C)[C@@H]3C(=O)C[C@]2(C)[C@@]1(O)C(=O)CO,-19.3%,
CCCCC(C)(C)[C@H](O)C=C[C@H]1[C@H](O)CC(=O)[C@H]1CC=CCCCC(=O)O,1.38%,
CCC1(c2cnc[nH]2)Cc2ccccc2C1,-7.53%,
O=C(CCBr)N1CCN(C(=O)CCBr)CC1,20.9%,

Compound,activation,Potency
CCOc1c(N2CCOCC2)cnn(C)c1=O,-4.18%,
N[C@@H](CSCCCO)C(=O)O,-10%,
CC1(C)[C@H](O[C@H]2O[C@H](C(=O)O)[C@@H](O)[C@H](O)[C@H]2O[C@@H]2O[C@H](C(=O)O)[C@@H](O)[C@H](O)[C@H]2O)CC[C@@]2(C)[C@H]1CC[C@]1(C)[C@H]2C(=O)C=C2[C@H]3C[C@@](C)(C(=O)O)CC[C@]3(C)CC[C@]21C,-5.71%,
C=C1C(=CC=C2CCCC3(C)[C@@H]([C@H](C)C=CC=CC(O)(CC)CC)CC[C@@H]23)C[C@@H](O)C[C@@H]1O (stereo not given in full),-6.37%,
C=CC(=O)Nc1cccc(Nc2nc(NC3CCC(N(C)C)CC3)nc3c2ncn3C(C)C)c1 (stereo not given),,4.85 µM (active)
O=S(c1cc(Cl)cc(Cl)c1O)c1cc(Cl)cc(Cl)c1O,-0.565%,
O=C(O)Cc1cccc2ccccc12,1.67% and -33.3%,
CCOC(=O)[C@H](CCc1ccccc1)N[C@@H](C)C(=O)N1CCCC1C(=O)O (stereo not given in full),-2.61%,
Cc1cn([C@@H]2O[C@H](CO)[C@@H](O)[C@H]2F)c(=O)[nH]c1=O,5.67%,
CC(NN)c1ccccc1 (stereo not given),6.69%,
N=C(N=C(N)N)N1CCOCC1,1.67% and -4.92%,
O=C(O)c1ccc(OCCCOc2ccc(C(=O)O)cc2)cc1,-13%,
CCN(CC)C(=O)N1CCN(C)CC1,-2.51%,
O=C(O)C1(C(=O)O)CCC1.[NH2-].[NH2-].[Pt+2],0.565%,
CC1CC(OC(=O)c2ccccc2O)CC(C)(C)C1 (stereo not given),-0.565%,
Nc1nnnn1-c1ccccc1,29.9%,
OCCOCCN1CCN(C2=Nc3ccccc3Sc3ccccc32)CC1,7.53%,
CN1CCN(c2cc3c(cc2F)c(=O)c(C(=O)O)cn3-c2ccc(F)cc2)CC1,20.1%,
CC(CNC1CCCCC1)OC(=O)c1ccccc1 (stereo not given),-9.21%,
O=C(Nc1ccc(Cl)cc1)Nc1ccc(Cl)c(Cl)c1,0.565%,
